# From PubChem BioAssay AID686922 (National Center for Advancing Translational Sciences (NCATS), 2013)
# Several values for one entry are separate records, joined by “and”; a condition that tells them apart may be missing. Equal values may be shown once. Records with an inconclusive call do not appear. Activity calls are given as the source filed them. The call rests on the fitted dose curve; in most records, active means well fitted inhibition curve with a large enough effect; inconclusive means small, poorly fitted or top-dose-only effect; inactive means no such curve, though single readings can be large or run the other way.
# Assay: qHTS screen for inhibitors of ELG1-dependent DNA repair in human embryonic kidney (HEK293T) cells expressing luciferase-tagged ELG1: MMS Viability Assay for probe SAR
# Settings: HEK293T ELG1-luc + MMS viability, CellTiter-Glo, 16 h; series mostly up to 46.1 µM; activity change, negative = lower viability: at the top concentration
# Description: Cancer cells divide rapidly compared to normal cells in the body. During cell division, cancer cells need to duplicate their genome by DNA replication. The failure of genome duplication leads to cancer cells' death. Therefore, inhibitors of DNA replication could specifically kill cancer cells. Based on this concept, many chemotherapeutic agents were developed and have been used to treat cancer patients. However, there are a limited number of agents available in the clinical setting, and some of those that do exist have low efficacy and severe side effects. Therefore, if we can find the compounds that effectively block DNA replication either by directly damaging DNA or by inhibiting other cellular mechanisms, the options for cancer treatment will be broadened. With this in mind, we developed a quantitative high-throughput ELG1-luciferase reporter gene assay. Small molecules that specifically block ELG1 function in response to DNA damage can be identified by monitoring the suppression of luciferase activity. Since ELG1 defines a pathway for repairing DNA damage, agents blocking ELG1 function can be used to sensitize cancer cells to chemotherapeutic agents whose mechanism of action involves the induction of DNA damage. Cytotoxicity of the active compounds in the ELG1 qHTS assay with MMS stimulation (AID 493125) was assessed using the CellTiter-Glo Luminescent Cell Viability Assay kit (Promega, USA). CellTiter-Glo measures the intracellular ATP present in metabolically active cells using Ultra-Glo as the luciferase to detect ATP levels. In brief, the luciferase in the buffer catalyzes the oxidation of luciferin to oxyluciferin and light which is dependent on ATP. […] DMSO and wells with media alone were used as positive and negative controls, respectively. Inactivity to this assay is the desirable outcome. NIH Molecular Libraries Probe Production Network [MLPCN] NIH Chemical Genomics Center [NCGC] MLPCN Grant: R03 MH092164 Assay Provider: Kyungjae Myung, NHGRI, NIH
# ELG1-luc HEK293T cells will be seeded in 1536-well plates at a density of 2,000 cells/well. Approximately 5 hours after plating, compounds will be added to the plate by pin tool transfer and MMS will be added by FRD dispenser (final concentration of MMS = 10 µM). 16 hours following the addition of the compounds, cell viability will be measured using CellTiter Glo.
Compound,Potency,"activity change, negative = lower viability"
COc1cc(Nc2nc(-c3ccncc3)nc3ccccc23)ccc1F,23.5 µM (active) and 20.9 µM (active),
Oc1ccc(Nc2nc(-c3ccncc3)nc3ccccc23)cc1F,,-27.3% (inactive)
O=c1cc(-c2nc(Nc3ccc(F)c(F)c3)c3ccccc3n2)cc[nH]1,,9.88% (inactive)
CN1CCN(c2ccc(Nc3nc(-c4ccncc4)nc4ccccc34)cc2F)CC1,,-7.11% (inactive)
Fc1ccc(-c2ccc(Nc3nc(-c4ccncc4)nc4ccccc34)cc2F)c(F)c1,7.43 µM (active),
COc1nccc(-c2nc(Nc3ccc(F)c(F)c3)c3ccccc3n2)c1Cl,,-4.2% (inactive)
Fc1cc(Nc2nc(-c3ccncc3)nc3ccccc23)ccc1-c1ccc(F)c(F)c1F,,3.54% (inactive)
COc1ccc(-c2nc(Nc3ccc(F)c(F)c3)c3ccccc3n2)cc1,,-27.9% (inactive)
COc1cc(-c2nc(Nc3ccc(F)c(F)c3)c3ccccc3n2)cc(OC)n1,,-75.3% (inactive)
Fc1ccc(-c2nc(-c3ccncc3)nc3ccccc23)cc1F,,-13.7% (inactive)
CSc1ccccc1-c1ccc(Nc2nc(-c3ccncc3)nc3ccccc23)cc1F,,-35.6% (inactive)
Fc1ccc(Nc2nc(-c3ccnc(C(F)(F)F)c3)nc3ccccc23)cc1F,20.9 µM (active),
Fc1ccc(Nc2nc(-c3ccnc(N4CCCCC4)c3)nc3ccccc23)cc1F,,3.34% (inactive)
Fc1cccc(-c2ccc(Nc3nc(-c4ccncc4)nc4ccccc34)cc2F)c1,,-21.1% (inactive)
CCOC(=O)c1ccc2c(c1)c(C(C)=O)c(C)n2-c1ccc(OC)cc1,,1.14% (inactive)
Fc1cc(Nc2nc(-c3ccncc3)nc3ccccc23)ccc1-n1cncn1,inactive,
Fc1cc(Nc2nc(-c3ccncc3)nc3ccccc23)ccc1OCC(F)(F)F,,-9.42% (inactive)
Cc1cc(-c2nc(Nc3ccc(F)c(F)c3)c3ccccc3n2)cc(C)n1,,-8.79% (inactive)
Fc1cc(Nc2nc(-c3ccncc3)nc3ccccc23)ccc1-c1cccnc1,,1.55% (inactive)
Cc1nc2ccc(Nc3nc(-c4ccncc4)nc4ccccc34)cc2s1,,-3.61% (inactive)

Compound,Potency,"activity change, negative = lower viability"
Fc1cc(Nc2nc(-c3ccncc3)nc3ccccc23)ccc1-c1cccc(OC(F)F)c1,,-22.4% (inactive)
O=[N+]([O-])c1ccc(-c2nc(Nc3ccc(F)c(F)c3)c3ccccc3n2)cc1,,-10.1% (inactive)
Fc1ccc(Nc2nc(-c3ccncc3)nc3ccccc23)cc1F,,-6.97% (inactive)
COc1ccc(-n2c(C)c(C(C)=O)c3ccccc32)cc1,inactive,
Fc1cc(Nc2nc(-c3ccncc3)nc3ccccc23)ccc1-c1ccncc1,,2.69% (inactive)
Fc1cc(Nc2nc(-c3ccncc3)nc3ccccc23)ccc1-c1cc(F)c(F)c(F)c1,,4.68% (inactive)
Fc1cc(Nc2nc(-c3ccncc3)nc3ccccc23)ccc1-c1cccc(OC(F)(F)F)c1,18.7 µM (active),
Fc1cc(Nc2nc(-c3ccncc3)nc3ccccc23)ccc1-c1ccnc(C(F)(F)F)c1,,-11.2% (inactive)
Fc1cc(Nc2nc(-c3ccncc3)nc3ccccc23)ccc1C(F)(F)F,7.43 µM (active) and 16.6 µM (active),
Fc1cc(Nc2nc(-c3ccncc3)nc3ccccc23)ccc1-c1cncnc1,,13.8% (inactive)
COc1ccc(-c2ccc(Nc3nc(-c4ccncc4)nc4ccccc34)cc2F)cc1F,,-27.8% (inactive)
Fc1cc(Nc2nc(-c3ccncc3)nc3ccccc23)ccc1-c1ccc2[nH]ncc2c1,,-12.3% (inactive)
Fc1ccc(Nc2nc(-c3ccncc3Cl)nc3ccccc23)cc1F,,-3.34% (inactive)
Fc1ccc(Nc2cc(-c3ccccc3)nc(-c3ccncc3)n2)cc1F,,-28.5% (inactive)
COc1ccc(Nc2nc(-c3ccncc3)nc3ccccc23)cc1F,,6.58% (inactive)
COc1cc(-c2nc(Nc3ccc(F)c(F)c3)c3ccccc3n2)c(F)cn1,23.5 µM (active),
Cc1cc(-c2nc(Nc3ccc(F)c(F)c3)c3ccccc3n2)ccn1,,5.15% (inactive)
Fc1ccc(-c2ccc(Nc3nc(-c4ccncc4)nc4ccccc34)cc2F)c(Cl)c1,18.7 µM (active),
COc1cc(Nc2nc(-c3ccncc3)nc3ccccc23)ccc1N1CCN(C)CC1,,4.02% (inactive)
Fc1cc(Nc2nc(-c3ccncc3)nc3ccccc23)ccc1-c1cn[nH]c1,,-4.27% (inactive)
